Measurements as given in PubChem BioAssay (Tox21).
Several values for one entry are separate records, joined by “and”; a condition that tells them apart may be missing. Identical values can stand only once. Inconclusive results are not listed. Entries that show only a call come without a potency. A structure can be active in one record and inactive in another. Activity calls are given as the source filed them. Unless noted, the call rests on the fitted dose curve.

Legend:
[1] = target: Gonadotropin-releasing hormone receptor (Homo sapiens) (UniProt P30968); test: Human gonadotropin-releasing hormone receptor (GnRHR) small molecule agonists, calcium flux assay in GnRHR-HEK293 cells (AID 1920063); further: nearly all actives have a fitted effect of over 35% in size; further: potency means the concentration at half of the fitted maximal effect
Gonadotropin-releasing hormone receptor (Homo sapiens), sequence (P30968 whole entry, looked up): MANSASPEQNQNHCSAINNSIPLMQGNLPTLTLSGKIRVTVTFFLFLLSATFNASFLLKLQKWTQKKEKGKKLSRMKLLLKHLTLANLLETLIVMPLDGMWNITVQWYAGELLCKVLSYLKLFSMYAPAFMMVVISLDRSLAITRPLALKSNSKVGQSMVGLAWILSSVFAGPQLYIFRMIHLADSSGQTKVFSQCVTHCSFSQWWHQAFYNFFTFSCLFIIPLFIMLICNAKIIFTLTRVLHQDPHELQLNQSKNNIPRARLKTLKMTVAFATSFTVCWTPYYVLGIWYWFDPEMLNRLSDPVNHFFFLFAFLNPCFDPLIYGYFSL
Method in brief: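 Stable human GnRHR HEK293 line. 18 h plating, then calcium dye for 1 h at 37 C. Agonist-mode compound addition from DMSO stocks; fluorescence monitored 3 min.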

[2] = target: KiSS-1 receptor (Homo sapiens) (UniProt Q969F8); test: Human kisspeptin (KISS1R) small molecule agonists, calcium flux assay in KISS1R-HEK293 cells (AID 1920064; active means well fitted activation curve with a large enough effect in the repeat runs; further: potency means the concentration at half of the fitted maximal effect)
KiSS-1 receptor (Homo sapiens), sequence (Q969F8 whole entry, looked up): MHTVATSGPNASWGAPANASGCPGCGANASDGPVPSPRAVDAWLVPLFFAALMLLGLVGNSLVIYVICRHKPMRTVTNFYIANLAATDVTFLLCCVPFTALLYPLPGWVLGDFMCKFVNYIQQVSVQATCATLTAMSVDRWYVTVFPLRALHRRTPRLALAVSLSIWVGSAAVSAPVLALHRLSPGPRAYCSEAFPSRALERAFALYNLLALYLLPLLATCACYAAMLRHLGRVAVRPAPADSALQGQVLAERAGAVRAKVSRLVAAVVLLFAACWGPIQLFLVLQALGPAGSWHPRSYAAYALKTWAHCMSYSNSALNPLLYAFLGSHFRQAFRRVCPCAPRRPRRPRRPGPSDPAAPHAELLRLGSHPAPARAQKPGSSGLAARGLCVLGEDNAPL
Method in brief: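 After overnight (18 h) culture at 37 C/5% CO2, human KISS1R-HEK293 cells received calcium dye for 1 h, then test compound; emission at 540 nm (excitation 480 nm) was tracked for 3 min.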

[3] = G protein-coupled receptor (GPCR) small molecule agonists, calcium flux assay: HEK293 wild type cell line counter screen (AID 1920065)
Method in brief: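 Following 18 h incubation at 37 C/5% CO2, plates got calcium dye for 1 h; compounds, ATP or DMSO were then pinned in and fluorescence followed kinetically (480/540 nm).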

[4] = p53 small molecule agonists, cell-based qHTS assay with human liver microsomes: qHTS cell viability counter screen (AID 1963579); further: nearly all actives have a fitted effect of over 45% in size
Method in brief: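 Metabolic activation used human liver microsomes and NADPH, both 0.5 mg/mL final, over 16 hours at 37 C on p53RE-bla cells (4,000/well). Cytotoxicity measured by CellTiter-Glo luminescence, 30 min at room temperature.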

[5] = p53 small molecule agonists, cell-based qHTS assay with rat liver microsomes: qHTS cell viability counter screen (AID 1963580); further: nearly all actives have a fitted effect of over 45% in size
Method in brief: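 Cytotoxicity counter screen: intracellular ATP measured by CellTiter-Glo luminescence in the same wells as the beta-lactamase reporter read, on HCT-116 p53RE-bla cells exposed 16 h at 37 C to compounds with rat liver microsomes and NADPH, each 0.5 mg/mL final.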

[6] = p53 small molecule agonists, cell-based qHTS assay: qHTS cell viability counter screen (AID 1963581); further: nearly all actives have a fitted effect of over 45% in size
Method in brief: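 qHTS counter screen: 16 h compound exposure at 37 C of p53RE-bla HCT-116 cells (4,000 per well, seeded 5 h prior), cell viability by ATP luminescence.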

[7] = cAMP Responsive Elements (CRE) small molecule agonists, cell-based qHTS assay (AID 1963590)
Method in brief: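 Test agents in DMSO were incubated 3 h at 37 C/5% CO2 with CRE-bla HEK 293T cells seeded 18 h earlier; LiveBLAzer B/G FRET substrate was added and read after 2 h at room temperature.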

[8] = cAMP Responsive Elements (CRE) small molecule antagonists, cell-based qHTS assay (AID 1963591; active means well fitted inhibition curve with a large enough effect in the signal ratio in the repeat runs, not every such curve was filed as active; the % refers to the signal ratio)
Method in brief: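 Reporter line CRE-bla HEK 293T in dialyzed-FBS DMEM; cells preincubated 18 h, treated 3 h with compound plus NKH477 (0.25 uM final); LiveBLAzer FRET, 2 h RT.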

[9] = target: Beta-2 adrenergic receptor (Homo sapiens) (UniProt P07550); test: Adrenergic beta2 receptor (ADRB2) small molecule agonists, cell-based qHTS assay (AID 1963593);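 further: CHO cells stably overexpressing human ADRB2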
Beta-2 adrenergic receptor (Homo sapiens), sequence (P07550 whole entry, looked up): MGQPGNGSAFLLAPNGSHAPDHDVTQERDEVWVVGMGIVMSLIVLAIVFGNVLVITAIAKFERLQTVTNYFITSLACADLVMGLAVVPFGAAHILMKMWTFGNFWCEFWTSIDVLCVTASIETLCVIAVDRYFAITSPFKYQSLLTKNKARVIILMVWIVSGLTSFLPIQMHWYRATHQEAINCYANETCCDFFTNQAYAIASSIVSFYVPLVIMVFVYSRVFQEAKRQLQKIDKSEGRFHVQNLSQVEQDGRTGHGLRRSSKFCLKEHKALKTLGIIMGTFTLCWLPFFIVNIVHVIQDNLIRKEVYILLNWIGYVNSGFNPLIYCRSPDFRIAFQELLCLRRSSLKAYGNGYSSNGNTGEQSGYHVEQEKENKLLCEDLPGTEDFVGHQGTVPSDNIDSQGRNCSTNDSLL
Method in brief: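 CHO cells stably over-expressing ADRB2 were plated overnight at 37C, then dosed with compounds plus a stimulation mix containing 100uM IBMX and 25uM Ro-20-1724 for 0.5hr at room temperature. cAMP was measured by HTRF competition, 1hr.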

[10] = target: D(2) dopamine receptor (Homo sapiens) (UniProt P14416); test: Dopamine D2 receptor (DRD2) small molecule agonists, cell-based qHTS assay (AID 1963594); further: nearly all actives have a fitted effect of over 35% in size; further: potency means the concentration at half of the fitted maximal effect
D(2) dopamine receptor (Homo sapiens), sequence (P14416 whole entry, looked up): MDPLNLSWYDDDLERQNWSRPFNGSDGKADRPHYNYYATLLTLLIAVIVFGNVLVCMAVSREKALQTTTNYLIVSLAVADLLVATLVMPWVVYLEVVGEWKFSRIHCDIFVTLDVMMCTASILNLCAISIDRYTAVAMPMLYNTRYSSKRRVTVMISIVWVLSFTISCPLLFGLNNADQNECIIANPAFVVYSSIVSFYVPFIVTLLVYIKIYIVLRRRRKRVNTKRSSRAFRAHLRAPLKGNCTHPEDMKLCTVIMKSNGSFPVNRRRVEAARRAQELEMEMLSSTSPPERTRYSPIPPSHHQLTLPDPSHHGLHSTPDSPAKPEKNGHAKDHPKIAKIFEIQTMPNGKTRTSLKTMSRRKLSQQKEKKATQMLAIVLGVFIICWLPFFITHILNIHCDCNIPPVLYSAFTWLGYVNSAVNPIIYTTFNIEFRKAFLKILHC
Method in brief: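 HEK293 cells stably expressing human DRD2, pre-treated with PDE inhibitor Ro20-1724 (0.1 mM final) and compound 10 min at room temperature, then stimulated with NKH477 (200nM […]) for 30 min. cAMP read by HTRF (665/620 nm).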

[11] = target: D(2) dopamine receptor (Homo sapiens) (UniProt P14416); test: Dopamine D2 receptor (DRD2) small molecule antagonists, cell-based qHTS assay (AID 1963595; active means well fitted inhibition curve with a large enough effect in the signal ratio in the repeat runs, with a control signal flat; the % refers to the signal ratio)
Method in brief: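 Readout: HTRF cAMP, cAMP-d2 competing with cellular cAMP for anti-cAMP cryptate, read after 1 h. Cells: DRD2-HEK293. Conditions: 0.1 mM Ro20-1724, 12 nM quinpirole, 200 nM NKH477, 30 min RT.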

[12] = Nuclear factor erythroid 2-related factor 2/antioxidant responsive element (Nrf2/ARE) small molecule agonists: luciferase reporter gene qHTS assay in human keratinocytes (AID 1919969); further: nearly all actives have a fitted effect of over 35% in size; further: potency means the concentration at half of the fitted maximal effect
[13] = p53 small molecule agonists, cell-based qHTS assay with human liver microsomes (AID 1963577);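 further: p53 response element beta-lactamase reporter cells with liver microsomes plus NADPH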
Method in brief: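 With metabolic activation: human liver microsomes (0.5 mg/mL final) plus NADPH (0.5 mg/mL final) added alongside compounds to p53RE-bla cells; 16 h 37 C exposure; beta-lactamase read by LiveBLAzer fluorescence.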

[14] = p53 small molecule agonists, cell-based qHTS assay with rat liver microsomes (AID 1963578)
Method in brief: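 Metabolic activation by rat liver microsomes and NADPH, each 0.5 mg/mL final, added right after compounds to p53RE-bla reporter cells (4,000/well, plated 5 h earlier). 16 h at 37 C, then LiveBLAzer substrate for 2 h at room temperature in the dark; fluorescence read-out.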

[15] = target: 5-hydroxytryptamine receptor 2A (Homo sapiens) (UniProt P28223); test: 5-hydroxytryptamine receptor 2A (HTR2A) small molecule antagonists, cell-based qHTS assay (AID 1963586); further: nearly all actives have a fitted effect of over 45% in size
5-hydroxytryptamine receptor 2A (Homo sapiens), sequence (P28223 whole entry, looked up): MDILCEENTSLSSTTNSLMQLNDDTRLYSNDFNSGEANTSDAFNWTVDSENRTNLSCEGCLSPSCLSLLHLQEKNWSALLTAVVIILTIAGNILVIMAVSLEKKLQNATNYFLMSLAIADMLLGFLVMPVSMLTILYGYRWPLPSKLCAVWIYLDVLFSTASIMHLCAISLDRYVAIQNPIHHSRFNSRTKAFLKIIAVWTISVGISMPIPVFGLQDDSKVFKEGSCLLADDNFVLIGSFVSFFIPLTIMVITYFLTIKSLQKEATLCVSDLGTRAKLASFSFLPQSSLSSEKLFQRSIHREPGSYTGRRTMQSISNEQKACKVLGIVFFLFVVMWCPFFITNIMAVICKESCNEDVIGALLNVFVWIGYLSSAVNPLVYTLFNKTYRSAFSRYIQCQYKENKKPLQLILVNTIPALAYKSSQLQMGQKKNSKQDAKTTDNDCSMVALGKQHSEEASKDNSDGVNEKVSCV
Method in brief: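 CHO cells stably expressing human HTR2A were plated for 18 h at 37 C, then loaded with calcium dye for 1 h. Compounds were preincubated 5 min at room temperature before DOI (4 nM solution) was added. Kinetic fluorescence was read for 3 min.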

[16] = target: 5-hydroxytryptamine receptor 2A (Homo sapiens) (UniProt P28223); test: 5-hydroxytryptamine receptor 2A (HTR2A) small molecule agonists, cell-based qHTS assay (AID 1963587); further: nearly all actives have a fitted effect of over 30% in size; further: potency means the concentration at half of the fitted maximal effect
Method in brief: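 CHO cells stably expressing human HTR2A, plated 18 h, loaded with calcium dye 1 h at 37 C. Agonist mode: compounds added and intracellular calcium fluorescence recorded kinetically for 2 min at 1 sec intervals.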

[17] = target: Muscarinic acetylcholine receptor M1 (Homo sapiens) (UniProt P11229); test: Cholinergic receptor muscarinic 1 (CHRM1) small molecule antagonists, cell-based qHTS assay (AID 1963588); further: nearly all actives have a fitted effect of over 40% in size
Muscarinic acetylcholine receptor M1 (Homo sapiens), sequence (P11229 whole entry, looked up): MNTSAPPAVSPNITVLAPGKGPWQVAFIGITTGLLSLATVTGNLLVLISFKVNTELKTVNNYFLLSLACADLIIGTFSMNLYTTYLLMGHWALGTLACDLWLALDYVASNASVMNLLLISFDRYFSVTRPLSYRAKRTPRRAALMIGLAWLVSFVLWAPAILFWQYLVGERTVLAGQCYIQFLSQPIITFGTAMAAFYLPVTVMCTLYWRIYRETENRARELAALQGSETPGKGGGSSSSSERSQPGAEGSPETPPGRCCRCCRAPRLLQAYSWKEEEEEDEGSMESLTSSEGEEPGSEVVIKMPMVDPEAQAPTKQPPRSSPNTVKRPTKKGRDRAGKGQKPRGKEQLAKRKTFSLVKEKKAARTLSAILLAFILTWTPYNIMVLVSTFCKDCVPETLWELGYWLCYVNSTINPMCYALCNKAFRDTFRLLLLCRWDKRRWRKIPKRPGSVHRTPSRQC
Method in brief: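 Compounds were tested at 15 concentrations in three independent runs. Dye-loaded CHRM1-CHO cells were exposed 5 min at room temperature before stimulation by acetylcholine added at 50nM. Intracellular calcium was read kinetically on FDSS for 3 min.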

[18] = target: Muscarinic acetylcholine receptor M1 (Homo sapiens) (UniProt P11229); test: Cholinergic receptor muscarinic 1 (CHRM1) small molecule agonists, cell-based qHTS assay (AID 1963589); further: nearly all actives have a fitted effect of over 35% in size; further: potency means the concentration at half of the fitted maximal effect
Method in brief: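 Kinetic fluorescence (1 s intervals) of calcium-sensitive dye in human M1 CHO cells after compound addition; cells pre-incubated 18 h at 37 C/5% CO2 and dye-loaded 1 h.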

[19] = target: Beta-2 adrenergic receptor (Homo sapiens) (UniProt P07550); test: Adrenergic beta2 receptor (ADRB2) small molecule antagonists, cell-based qHTS assay (AID 1963592); further: nearly all actives have a fitted effect of over 50% in size; further: potency means the concentration at half of the fitted maximal effect
Method in brief: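 Assay format: CHO-ADRB2 cells, 18-20hr seeding at 37C/5% CO2, then compound plus 1nM isoproterenol agonist mix for 0.5hr RT. Homogeneous time-resolved fluorescence cAMP detection after 1hr, expressed as 665/615 nm ratio.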

[20] = p53 small molecule agonists, cell-based qHTS assay (AID 1963582; active means well fitted activation curve with a large enough effect in the signal ratio in the repeat runs, not every such curve was filed as active; the % refers to the signal ratio)
Method in brief: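 Measured: fluorescence from cleaved LiveBLAzer substrate. System: p53RE-bla cells, 16 h compound treatment at 37 C, 2 h substrate step at room temperature.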

Row | SMILES | Potency [1] | Potency [2] | Potency [3] | Potency [4] | Potency [5] | Potency [6] | Potency [7] | Potency [8] | Potency [9] | Potency [10] | Potency [11] | Potency [12] | Potency [13] | Potency [14] | Potency [15] | Potency [16] | Potency [17] | Potency [18] | Potency [19] | Potency [20]
1 | CC(=O)CC(c1ccccc1)c1c(O)c2ccccc2oc1=O (stereo unspecified) | inactive | inactive | inactive | inactive | inactive | inactive | inactive | inactive | inactive | inactive | inactive |  |  |  |  |  |  |  |  | 
2 | CC1CCC2CC1C2(C)C (stereo unspecified) |  | inactive | inactive | inactive | inactive | inactive | inactive | inactive |  | inactive | inactive | inactive | inactive | inactive | inactive | inactive | inactive | inactive | inactive | 
3 | CCOC(=O)C(C#N)=C(c1ccccc1)c1ccccc1 | inactive | inactive | inactive |  | inactive |  | inactive |  | inactive |  | inactive | inactive | inactive | inactive | inactive | inactive | inactive | inactive | inactive | inactive
4 | COc1ccc(C(Cl)=C(c2ccc(OC)cc2)c2ccc(OC)cc2)cc1 | inactive | inactive | inactive | inactive | inactive |  |  |  | inactive | inactive | inactive | inactive | inactive | inactive | inactive | inactive | inactive | inactive | inactive | inactive
5 | CC1=CC(C)(C)Nc2ccccc21 | inactive | inactive |  | inactive | inactive | inactive | inactive | inactive | inactive | inactive | inactive | inactive |  | inactive | inactive | inactive | inactive | inactive |  | inactive
6 | CCCCOCCOCCSC#N | inactive | inactive | inactive | inactive | inactive | inactive | inactive | inactive | inactive | inactive | inactive | inactive |  | inactive | inactive | inactive | inactive | inactive |  | inactive
7 | C=C(C)OC(C)=O | inactive |  | inactive | inactive | inactive | inactive | inactive | inactive |  | inactive | inactive | inactive | inactive | inactive | inactive | inactive | inactive | inactive | inactive | inactive
8 | O=C1OC2(c3ccccc31)c1cc(I)c(O)c(I)c1Oc1c2cc(I)c(O)c1I | 22.1 µM (active) [middle of 4 runs] | 31.3 µM (active) and 26.8 µM (active) |  | inactive | inactive | inactive | inactive | inactive |  | 39 µM (active) and 31 µM (active) |  | inactive and 33.1 µM (active) | inactive | inactive | inactive | 31.3 µM (active) [middle of 4 runs] | inactive | 33.4 µM (active) [middle of 4 runs] | 33.5 µM (active) | inactive
